# Assays:
# [1] = biological target: T1, Inhibitor of nuclear factor kappa-B kinase subunit epsilon (Homo sapiens) (UniProt Q14164); conditions: at 1 µM;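 also: reported values are averaged percent inhibition figures against human IKKε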
# T1 sequence (whole entry): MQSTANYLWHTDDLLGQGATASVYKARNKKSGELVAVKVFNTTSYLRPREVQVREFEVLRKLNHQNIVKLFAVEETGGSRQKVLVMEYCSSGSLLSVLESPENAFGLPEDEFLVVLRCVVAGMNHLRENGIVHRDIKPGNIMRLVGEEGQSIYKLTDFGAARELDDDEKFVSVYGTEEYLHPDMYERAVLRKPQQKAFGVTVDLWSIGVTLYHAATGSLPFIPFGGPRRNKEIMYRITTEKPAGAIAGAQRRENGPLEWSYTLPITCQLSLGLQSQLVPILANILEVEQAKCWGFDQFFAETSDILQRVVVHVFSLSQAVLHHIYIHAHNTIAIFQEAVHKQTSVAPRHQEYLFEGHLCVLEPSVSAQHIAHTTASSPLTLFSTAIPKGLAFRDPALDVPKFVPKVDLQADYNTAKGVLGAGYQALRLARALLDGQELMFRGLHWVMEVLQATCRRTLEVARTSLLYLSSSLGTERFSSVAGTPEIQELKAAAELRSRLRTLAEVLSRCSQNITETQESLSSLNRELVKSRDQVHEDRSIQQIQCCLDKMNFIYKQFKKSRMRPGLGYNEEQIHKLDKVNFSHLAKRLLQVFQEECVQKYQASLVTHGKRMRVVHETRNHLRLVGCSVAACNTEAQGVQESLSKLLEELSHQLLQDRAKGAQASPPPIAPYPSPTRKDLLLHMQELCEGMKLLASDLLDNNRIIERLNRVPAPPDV
# [2] = biological target: T2, Serine/threonine-protein kinase Nek1 (Homo sapiens) (UniProt Q96PY6); conditions: at 0.1 µM
# T2 sequence (whole entry): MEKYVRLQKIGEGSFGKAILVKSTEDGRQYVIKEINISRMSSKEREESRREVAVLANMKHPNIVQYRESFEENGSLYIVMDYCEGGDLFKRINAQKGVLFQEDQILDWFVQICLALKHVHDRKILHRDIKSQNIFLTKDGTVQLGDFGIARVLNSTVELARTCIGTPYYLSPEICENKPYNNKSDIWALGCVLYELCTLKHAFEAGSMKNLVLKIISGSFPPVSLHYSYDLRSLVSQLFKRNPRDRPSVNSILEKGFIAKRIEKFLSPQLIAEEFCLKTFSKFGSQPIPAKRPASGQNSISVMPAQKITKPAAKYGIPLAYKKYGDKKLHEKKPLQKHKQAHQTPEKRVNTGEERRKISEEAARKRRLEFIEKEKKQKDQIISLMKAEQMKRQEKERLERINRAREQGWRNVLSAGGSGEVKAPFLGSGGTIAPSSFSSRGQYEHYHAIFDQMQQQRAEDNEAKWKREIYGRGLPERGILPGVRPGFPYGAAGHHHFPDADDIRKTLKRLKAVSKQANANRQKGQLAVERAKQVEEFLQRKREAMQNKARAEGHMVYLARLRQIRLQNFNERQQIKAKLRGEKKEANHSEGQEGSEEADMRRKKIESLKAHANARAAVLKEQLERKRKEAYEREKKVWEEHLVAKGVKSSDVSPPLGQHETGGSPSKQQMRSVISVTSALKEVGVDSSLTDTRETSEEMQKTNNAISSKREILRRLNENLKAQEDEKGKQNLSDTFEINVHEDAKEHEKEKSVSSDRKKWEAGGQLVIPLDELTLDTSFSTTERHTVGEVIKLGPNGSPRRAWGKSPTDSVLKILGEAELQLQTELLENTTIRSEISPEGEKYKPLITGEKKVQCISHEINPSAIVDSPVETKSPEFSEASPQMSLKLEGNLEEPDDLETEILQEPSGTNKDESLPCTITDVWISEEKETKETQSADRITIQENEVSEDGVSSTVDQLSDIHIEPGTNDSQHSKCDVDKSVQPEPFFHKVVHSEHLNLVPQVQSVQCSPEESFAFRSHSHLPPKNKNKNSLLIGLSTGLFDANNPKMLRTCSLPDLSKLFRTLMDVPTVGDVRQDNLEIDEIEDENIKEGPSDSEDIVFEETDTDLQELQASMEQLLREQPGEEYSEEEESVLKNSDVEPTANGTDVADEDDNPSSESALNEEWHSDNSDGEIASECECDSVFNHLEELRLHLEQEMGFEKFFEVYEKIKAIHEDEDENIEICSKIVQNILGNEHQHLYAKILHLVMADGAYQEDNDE
# [3] = biological target: T2, Serine/threonine-protein kinase Nek1 (Homo sapiens); conditions: at 1 µM
# [4] = biological target: T3, Serine/threonine-protein kinase Nek2 (Homo sapiens) (UniProt P51955); conditions: at 0.1 µM
# T3 sequence (whole entry): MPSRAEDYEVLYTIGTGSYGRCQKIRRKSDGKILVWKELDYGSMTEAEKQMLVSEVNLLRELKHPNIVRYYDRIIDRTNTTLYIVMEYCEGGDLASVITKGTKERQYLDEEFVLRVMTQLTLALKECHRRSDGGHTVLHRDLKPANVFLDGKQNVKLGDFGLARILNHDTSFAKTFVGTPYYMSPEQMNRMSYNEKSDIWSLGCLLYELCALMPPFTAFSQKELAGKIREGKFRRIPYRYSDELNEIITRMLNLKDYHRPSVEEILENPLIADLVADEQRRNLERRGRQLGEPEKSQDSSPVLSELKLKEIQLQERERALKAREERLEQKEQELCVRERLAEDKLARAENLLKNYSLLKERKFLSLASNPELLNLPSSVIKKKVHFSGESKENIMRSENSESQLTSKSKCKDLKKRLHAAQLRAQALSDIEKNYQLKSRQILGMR
# [5] = biological target: T3, Serine/threonine-protein kinase Nek2 (Homo sapiens); conditions: at 1 µM
# [6] = biological target: Serine/threonine-protein kinase Nek6 (Homo sapiens) (UniProt Q9HC98); conditions: at 0.1 µM
# Sequence of Serine/threonine-protein kinase Nek6 (Homo sapiens) (Q9HC98 whole entry): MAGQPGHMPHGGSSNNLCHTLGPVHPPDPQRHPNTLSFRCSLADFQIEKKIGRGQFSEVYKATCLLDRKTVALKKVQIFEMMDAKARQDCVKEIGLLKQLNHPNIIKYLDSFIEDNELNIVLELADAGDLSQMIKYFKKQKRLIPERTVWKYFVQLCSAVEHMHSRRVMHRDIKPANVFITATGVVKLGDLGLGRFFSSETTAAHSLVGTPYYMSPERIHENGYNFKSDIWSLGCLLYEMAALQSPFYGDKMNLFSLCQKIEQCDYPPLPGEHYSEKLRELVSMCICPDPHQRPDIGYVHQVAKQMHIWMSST
# [7] = biological target: Serine/threonine-protein kinase Nek6 (Homo sapiens) (UniProt Q9HC98); conditions: at 1 µM
# [8] = biological target: Serine/threonine-protein kinase Nek7 (Homo sapiens) (UniProt Q8TDX7); conditions: at 0.1 µM
# Sequence of Serine/threonine-protein kinase Nek7 (Homo sapiens) (Q8TDX7 whole entry, looked up): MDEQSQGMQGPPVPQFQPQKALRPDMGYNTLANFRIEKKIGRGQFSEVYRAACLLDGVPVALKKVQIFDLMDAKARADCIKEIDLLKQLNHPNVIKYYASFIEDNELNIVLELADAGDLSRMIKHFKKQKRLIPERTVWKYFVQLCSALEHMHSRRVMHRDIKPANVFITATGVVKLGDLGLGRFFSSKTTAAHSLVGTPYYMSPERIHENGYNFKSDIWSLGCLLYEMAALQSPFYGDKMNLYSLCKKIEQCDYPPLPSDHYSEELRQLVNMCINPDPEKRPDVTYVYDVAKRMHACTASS
# [9] = biological target: Serine/threonine-protein kinase Nek7 (Homo sapiens) (UniProt Q8TDX7); conditions: at 1 µM
# [10] = biological target: T4, Serine/threonine-protein kinase Nek9 (Homo sapiens) (UniProt Q8TD19); conditions: at 0.1 µM
# T4 sequence (whole entry): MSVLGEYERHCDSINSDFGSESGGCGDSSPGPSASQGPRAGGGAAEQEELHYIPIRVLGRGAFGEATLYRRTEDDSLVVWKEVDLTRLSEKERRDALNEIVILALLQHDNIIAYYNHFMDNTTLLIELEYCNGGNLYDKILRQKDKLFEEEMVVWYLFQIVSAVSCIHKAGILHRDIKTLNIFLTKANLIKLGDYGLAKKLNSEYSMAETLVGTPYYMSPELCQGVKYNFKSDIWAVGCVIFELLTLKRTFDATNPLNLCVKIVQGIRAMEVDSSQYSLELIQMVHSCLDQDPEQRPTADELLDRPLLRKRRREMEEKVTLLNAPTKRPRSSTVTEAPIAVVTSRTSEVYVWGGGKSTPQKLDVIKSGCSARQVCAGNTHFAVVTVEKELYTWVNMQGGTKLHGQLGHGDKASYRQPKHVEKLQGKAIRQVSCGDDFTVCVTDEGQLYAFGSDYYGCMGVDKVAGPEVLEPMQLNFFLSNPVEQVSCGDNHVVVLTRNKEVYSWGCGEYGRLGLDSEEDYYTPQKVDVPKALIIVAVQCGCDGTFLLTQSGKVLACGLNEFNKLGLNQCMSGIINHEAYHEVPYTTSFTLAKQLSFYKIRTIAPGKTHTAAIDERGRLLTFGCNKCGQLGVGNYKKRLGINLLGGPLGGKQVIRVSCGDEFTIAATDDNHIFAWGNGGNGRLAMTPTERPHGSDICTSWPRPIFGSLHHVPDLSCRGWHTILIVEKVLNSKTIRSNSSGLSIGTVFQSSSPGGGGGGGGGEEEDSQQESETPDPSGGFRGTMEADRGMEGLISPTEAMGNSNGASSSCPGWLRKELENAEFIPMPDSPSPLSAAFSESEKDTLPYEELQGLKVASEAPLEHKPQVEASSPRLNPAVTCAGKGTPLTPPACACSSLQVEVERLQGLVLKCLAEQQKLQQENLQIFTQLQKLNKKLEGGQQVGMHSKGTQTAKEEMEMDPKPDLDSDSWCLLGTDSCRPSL
# [11] = biological target: T4, Serine/threonine-protein kinase Nek9 (Homo sapiens); conditions: at 1 µM
# [12] = biological target: Serine/threonine-protein kinase PLK1 (Homo sapiens) (UniProt P53350); conditions: at 0.1 µM
# Sequence of Serine/threonine-protein kinase PLK1 (Homo sapiens) (P53350 whole entry): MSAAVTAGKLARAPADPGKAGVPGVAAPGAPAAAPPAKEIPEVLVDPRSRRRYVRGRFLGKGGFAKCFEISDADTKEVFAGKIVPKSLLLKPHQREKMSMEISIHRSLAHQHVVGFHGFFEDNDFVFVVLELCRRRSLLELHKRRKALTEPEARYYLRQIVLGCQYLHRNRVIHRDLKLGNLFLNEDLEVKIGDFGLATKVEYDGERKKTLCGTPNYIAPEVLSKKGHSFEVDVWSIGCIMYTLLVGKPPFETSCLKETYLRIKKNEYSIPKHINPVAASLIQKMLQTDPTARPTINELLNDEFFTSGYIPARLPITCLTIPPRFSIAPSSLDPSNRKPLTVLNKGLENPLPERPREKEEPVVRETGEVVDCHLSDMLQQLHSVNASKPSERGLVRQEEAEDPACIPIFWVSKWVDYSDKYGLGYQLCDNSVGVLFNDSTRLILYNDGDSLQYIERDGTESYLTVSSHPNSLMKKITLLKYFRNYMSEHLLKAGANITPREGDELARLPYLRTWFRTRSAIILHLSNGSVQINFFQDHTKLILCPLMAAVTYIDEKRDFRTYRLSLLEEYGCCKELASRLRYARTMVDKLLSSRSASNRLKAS
# [13] = biological target: Serine/threonine-protein kinase PLK1 (Homo sapiens) (UniProt P53350); conditions: at 1 µM
# [14] = biological target: T5, Dual specificity protein kinase TTK (Homo sapiens) (UniProt P33981); conditions: at 0.1 µM
# T5 sequence (whole entry): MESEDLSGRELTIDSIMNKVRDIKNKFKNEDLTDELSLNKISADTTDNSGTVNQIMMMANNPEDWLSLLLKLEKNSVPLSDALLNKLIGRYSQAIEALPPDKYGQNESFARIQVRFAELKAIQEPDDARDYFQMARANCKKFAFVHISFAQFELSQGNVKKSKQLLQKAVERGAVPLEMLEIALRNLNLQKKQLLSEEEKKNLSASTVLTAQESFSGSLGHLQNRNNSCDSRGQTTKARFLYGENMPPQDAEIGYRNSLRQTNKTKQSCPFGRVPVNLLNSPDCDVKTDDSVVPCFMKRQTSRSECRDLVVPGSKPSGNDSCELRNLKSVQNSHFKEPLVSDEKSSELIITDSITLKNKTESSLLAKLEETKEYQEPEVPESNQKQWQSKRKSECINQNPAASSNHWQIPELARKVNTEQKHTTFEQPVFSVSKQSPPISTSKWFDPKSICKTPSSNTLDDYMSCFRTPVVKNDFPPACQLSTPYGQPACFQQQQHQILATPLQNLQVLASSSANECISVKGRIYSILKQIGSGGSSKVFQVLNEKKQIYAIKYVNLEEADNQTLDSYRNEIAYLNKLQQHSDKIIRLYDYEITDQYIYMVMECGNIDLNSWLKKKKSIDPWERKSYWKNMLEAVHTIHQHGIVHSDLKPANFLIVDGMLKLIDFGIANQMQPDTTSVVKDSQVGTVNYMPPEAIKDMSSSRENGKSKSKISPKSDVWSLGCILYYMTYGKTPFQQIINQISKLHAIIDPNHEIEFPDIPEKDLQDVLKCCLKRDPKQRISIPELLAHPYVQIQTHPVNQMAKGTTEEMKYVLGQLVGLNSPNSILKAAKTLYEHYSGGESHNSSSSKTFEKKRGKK
# [15] = system: T6, Receptor-type tyrosine-protein kinase FLT3 (Homo sapiens), P36888 [D835Y]; conditions: at 1 µM
# T6 sequence (whole entry): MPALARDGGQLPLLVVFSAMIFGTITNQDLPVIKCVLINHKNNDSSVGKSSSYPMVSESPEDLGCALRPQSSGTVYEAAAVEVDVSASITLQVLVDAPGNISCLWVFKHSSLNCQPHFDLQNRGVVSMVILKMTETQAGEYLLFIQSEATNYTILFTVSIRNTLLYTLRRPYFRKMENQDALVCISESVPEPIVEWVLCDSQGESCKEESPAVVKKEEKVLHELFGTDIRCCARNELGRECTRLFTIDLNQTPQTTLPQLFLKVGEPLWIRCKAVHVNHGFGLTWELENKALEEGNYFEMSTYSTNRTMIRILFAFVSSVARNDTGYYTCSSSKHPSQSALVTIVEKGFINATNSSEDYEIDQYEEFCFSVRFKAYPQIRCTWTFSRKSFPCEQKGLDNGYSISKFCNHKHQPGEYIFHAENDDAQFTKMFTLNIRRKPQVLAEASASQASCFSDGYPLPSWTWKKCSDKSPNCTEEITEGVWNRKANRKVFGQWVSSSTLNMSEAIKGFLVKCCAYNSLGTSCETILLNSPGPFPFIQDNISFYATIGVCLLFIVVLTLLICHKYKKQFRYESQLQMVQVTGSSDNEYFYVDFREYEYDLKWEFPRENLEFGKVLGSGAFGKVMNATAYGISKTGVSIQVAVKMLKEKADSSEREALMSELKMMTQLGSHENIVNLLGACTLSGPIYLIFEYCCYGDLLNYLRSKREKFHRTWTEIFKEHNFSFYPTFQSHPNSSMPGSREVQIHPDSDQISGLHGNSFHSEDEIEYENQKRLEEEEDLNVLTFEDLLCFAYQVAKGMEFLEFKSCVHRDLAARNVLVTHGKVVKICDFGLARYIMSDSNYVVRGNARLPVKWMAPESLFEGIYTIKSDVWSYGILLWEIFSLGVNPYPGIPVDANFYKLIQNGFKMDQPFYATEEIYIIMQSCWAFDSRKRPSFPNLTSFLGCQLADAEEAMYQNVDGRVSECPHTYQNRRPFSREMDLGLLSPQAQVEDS
# [16] = biological target: Vascular endothelial growth factor receptor 3 (Homo sapiens) (UniProt P35916); conditions: at 0.1 µM
# Sequence of Vascular endothelial growth factor receptor 3 (Homo sapiens) (P35916 whole entry): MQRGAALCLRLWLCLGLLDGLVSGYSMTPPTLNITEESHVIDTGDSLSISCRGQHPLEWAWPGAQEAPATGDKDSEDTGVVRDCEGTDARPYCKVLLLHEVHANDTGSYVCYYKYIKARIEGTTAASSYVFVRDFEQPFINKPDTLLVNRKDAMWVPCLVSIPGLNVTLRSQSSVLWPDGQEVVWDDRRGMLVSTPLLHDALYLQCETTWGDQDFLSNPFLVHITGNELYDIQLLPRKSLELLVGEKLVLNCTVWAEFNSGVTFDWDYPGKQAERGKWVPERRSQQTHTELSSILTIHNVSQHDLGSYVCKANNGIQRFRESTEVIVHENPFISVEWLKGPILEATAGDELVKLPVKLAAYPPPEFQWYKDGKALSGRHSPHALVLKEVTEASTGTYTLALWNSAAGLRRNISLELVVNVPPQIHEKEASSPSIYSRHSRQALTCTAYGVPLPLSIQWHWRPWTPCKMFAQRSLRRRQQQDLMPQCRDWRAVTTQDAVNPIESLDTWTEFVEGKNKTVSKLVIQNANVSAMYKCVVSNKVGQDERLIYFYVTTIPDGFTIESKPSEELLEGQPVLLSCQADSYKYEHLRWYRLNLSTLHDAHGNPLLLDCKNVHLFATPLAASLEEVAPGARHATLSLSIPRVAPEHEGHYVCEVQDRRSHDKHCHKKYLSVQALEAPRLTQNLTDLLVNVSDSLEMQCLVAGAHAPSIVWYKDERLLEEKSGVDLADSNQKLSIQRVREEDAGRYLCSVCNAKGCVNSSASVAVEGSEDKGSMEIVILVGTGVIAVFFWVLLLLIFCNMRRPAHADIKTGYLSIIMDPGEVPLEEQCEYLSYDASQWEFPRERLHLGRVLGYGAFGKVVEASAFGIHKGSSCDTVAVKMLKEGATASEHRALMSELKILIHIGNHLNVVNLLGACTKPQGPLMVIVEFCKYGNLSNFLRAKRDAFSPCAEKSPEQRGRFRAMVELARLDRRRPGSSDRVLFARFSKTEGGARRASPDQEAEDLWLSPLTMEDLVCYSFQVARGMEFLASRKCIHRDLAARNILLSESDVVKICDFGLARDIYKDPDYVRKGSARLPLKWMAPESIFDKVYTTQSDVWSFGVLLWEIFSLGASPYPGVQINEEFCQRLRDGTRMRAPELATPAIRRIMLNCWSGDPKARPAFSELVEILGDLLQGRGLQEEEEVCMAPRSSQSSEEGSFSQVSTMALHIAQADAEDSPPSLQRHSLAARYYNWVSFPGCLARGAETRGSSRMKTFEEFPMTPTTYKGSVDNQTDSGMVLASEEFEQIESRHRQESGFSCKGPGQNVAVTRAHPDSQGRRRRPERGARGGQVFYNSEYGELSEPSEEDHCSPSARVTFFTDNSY
# [17] = biological target: Vascular endothelial growth factor receptor 3 (Homo sapiens) (UniProt P35916); conditions: at 1 µM
# [18] = biological target: Macrophage colony-stimulating factor 1 receptor (Homo sapiens) (UniProt P07333); conditions: at 0.1 µM
# Sequence of Macrophage colony-stimulating factor 1 receptor (Homo sapiens) (P07333 whole entry): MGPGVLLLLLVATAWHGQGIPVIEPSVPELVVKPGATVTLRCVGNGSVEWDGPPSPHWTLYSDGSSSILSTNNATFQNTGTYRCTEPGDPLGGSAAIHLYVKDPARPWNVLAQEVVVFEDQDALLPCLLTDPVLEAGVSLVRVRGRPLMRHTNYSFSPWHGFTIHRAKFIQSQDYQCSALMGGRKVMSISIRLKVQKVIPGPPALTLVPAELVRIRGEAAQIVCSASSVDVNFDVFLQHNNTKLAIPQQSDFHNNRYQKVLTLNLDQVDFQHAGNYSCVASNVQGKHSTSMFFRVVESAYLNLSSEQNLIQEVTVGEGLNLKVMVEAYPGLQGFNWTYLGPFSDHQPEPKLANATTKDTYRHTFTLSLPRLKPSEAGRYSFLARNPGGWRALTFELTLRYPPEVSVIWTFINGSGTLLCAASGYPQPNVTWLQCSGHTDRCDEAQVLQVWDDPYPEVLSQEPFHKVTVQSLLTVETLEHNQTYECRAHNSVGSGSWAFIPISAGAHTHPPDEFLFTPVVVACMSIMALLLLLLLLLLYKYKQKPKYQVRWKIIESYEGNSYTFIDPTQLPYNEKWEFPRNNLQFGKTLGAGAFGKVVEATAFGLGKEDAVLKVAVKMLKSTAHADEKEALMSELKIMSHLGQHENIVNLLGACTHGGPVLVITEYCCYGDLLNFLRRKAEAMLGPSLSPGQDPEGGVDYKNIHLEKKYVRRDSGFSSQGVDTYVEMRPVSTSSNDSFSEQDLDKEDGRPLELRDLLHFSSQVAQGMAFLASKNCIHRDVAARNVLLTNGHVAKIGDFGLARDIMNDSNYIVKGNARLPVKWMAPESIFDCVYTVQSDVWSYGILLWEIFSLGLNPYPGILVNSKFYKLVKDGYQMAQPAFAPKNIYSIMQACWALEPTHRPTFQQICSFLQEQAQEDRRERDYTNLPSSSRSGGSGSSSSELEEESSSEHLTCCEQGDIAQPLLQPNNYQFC
# [19] = biological target: Macrophage colony-stimulating factor 1 receptor (Homo sapiens) (UniProt P07333); conditions: at 1 µM
# [20] = biological target: Tyrosine-protein kinase Fyn (Homo sapiens) (UniProt P06241); conditions: at 0.1 µM
# Sequence of Tyrosine-protein kinase Fyn (Homo sapiens) (P06241 2-537 limits assumed): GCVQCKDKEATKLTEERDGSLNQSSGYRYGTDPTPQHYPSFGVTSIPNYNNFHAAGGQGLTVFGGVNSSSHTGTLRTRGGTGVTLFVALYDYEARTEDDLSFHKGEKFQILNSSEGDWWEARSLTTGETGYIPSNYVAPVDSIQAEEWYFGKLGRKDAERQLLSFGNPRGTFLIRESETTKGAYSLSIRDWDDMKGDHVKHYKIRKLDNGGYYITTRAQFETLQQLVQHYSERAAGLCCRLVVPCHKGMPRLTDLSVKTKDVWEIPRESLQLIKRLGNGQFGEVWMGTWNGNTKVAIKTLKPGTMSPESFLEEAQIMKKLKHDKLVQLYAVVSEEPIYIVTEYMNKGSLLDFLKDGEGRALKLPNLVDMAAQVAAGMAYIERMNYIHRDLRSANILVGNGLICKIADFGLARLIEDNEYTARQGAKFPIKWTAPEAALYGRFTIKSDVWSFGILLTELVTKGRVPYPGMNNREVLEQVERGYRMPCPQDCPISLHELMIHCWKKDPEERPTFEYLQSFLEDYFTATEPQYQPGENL
smiles,measurement,setting,value
COc1cc(Nc2ncc(-c3ccccc3)o2)cc(OC)c1OC,inhibition,[1],1.15%
same,inhibition,[2],-1.04%
same,inhibition,[3],1.71%
same,inhibition,[4],-1.53%
same,inhibition,[5],-0.62%
same,inhibition,[6],-1.01%
same,inhibition,[7],-3.53%
same,inhibition,[8],-3.32%
same,inhibition,[9],3.67%
same,inhibition,[10],5.06%
same,inhibition,[11],8.49%
same,inhibition,[12],-0.55%
same,inhibition,[13],2.1%
same,inhibition,[14],5.82%
same,inhibition,[15],63.1%
same,inhibition,[16],7.69%
same,inhibition,[17],36.7%
same,inhibition,[18],20.1%
same,inhibition,[19],57.6%
same,inhibition,[20],6.4%
CS(=O)(=O)CCNCc1ccc(-c2ccc3ncnc(Nc4ccc(OCc5ccccc5)c(Br)c4)c3c2)o1,inhibition,[1],4.71%
same,inhibition,[2],1.95%
same,inhibition,[3],1.93%
same,inhibition,[4],5.02%
same,inhibition,[5],3.81%
same,inhibition,[6],4.55%
same,inhibition,[7],3.89%
same,inhibition,[8],3.08%
same,inhibition,[9],5.42%
same,inhibition,[10],6.05%
same,inhibition,[11],5.79%
same,inhibition,[12],3.69%
same,inhibition,[13],3.81%
same,inhibition,[14],11.1%
same,inhibition,[15],-0.11%
same,inhibition,[16],-7.55%
same,inhibition,[17],-9.98%
same,inhibition,[18],-1.9%
same,inhibition,[19],6.06%
same,inhibition,[20],-0.04%

# Source: ChEMBL document CHEMBL1961873, “Compounds: GSK PKIS; Assays: Nanosyn kinase panel” (2012)
